The results in this text go back to PubChem BioAssay (NCI).

The structures appear in SMILES notation. Compounds without any hit were thinned out: in the full panel of roughly 79,000, 15% have a hit. Unmarked numbers belong to inactive results. Calls of active or inactive are those of the source. Rule as the data show it: active = growth inhibition above about 70%; inactive = the rest.

The nature of experiment [1]: NCI Yeast Anticancer Drug Screen. Data for the rad50 strain (AID 155).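 Also: 0% = growth of vehicle-only cultures of the same strain.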 Particulars: S. cerevisiae rad50 strain growth inhibition, stronger effect = higher value. The gist of the method: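 Readout: growth inhibition relative to vehicle-treated cultures. Compound exposure was carried out in a genetically defined yeast strain deficient in DNA damage repair.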
A short description of experiment [2]: NCI Yeast Anticancer Drug Screen. Data for the mec2-1 strain (AID 157). Particulars: S. cerevisiae mec2-1 strain, stronger effect = higher value. The gist of the method:
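Readout is yeast growth inhibition, normalised to vehicle-treated controls, in the mec2-1 strain exposed to compound.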

A short description of experiment [3]: NCI Yeast Anticancer Drug Screen. Data for the sgs1 mgt1 strain (AID 161).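 Also: 0% = growth of cultures given vehicle only.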 Particulars: S. cerevisiae sgs1 mgt1 strain, stronger effect = higher value. The gist of the method:
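Compounds are added to genetically altered yeast, and growth is compared with cultures given vehicle alone to give percent inhibition.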

A short description of experiment [4]: NCI Yeast Anticancer Drug Screen. Data for the cln2 rad14 strain (AID 165).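 Also: 0% = growth equal to vehicle treated cultures.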 The conditions noted are these: S. cerevisiae cln2 rad14 strain, stronger effect = higher value. Put shortly:
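Relative to vehicle controls, growth inhibition of compound-treated cln2 rad14 yeast was recorded.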

Experiment [5] is described as follows: NCI Yeast Anticancer Drug Screen. Data for the bub3 strain (AID 167). Particulars: S. cerevisiae bub3 mutant strain, stronger effect = higher value. The gist of the method: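 Readout: yeast growth inhibition, expressed relative to vehicle-only wells. The test organism is a mutant strain from a panel with lesions in DNA repair or checkpoint genes.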
The nature of experiment [6]: NCI Yeast Anticancer Drug Screen. Data for the mlh1 rad18 strain (AID 175). Particulars: S. cerevisiae mlh1 rad18 strain growth inhibition, stronger effect = higher value. Put shortly: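 Test agents were incubated with a yeast strain of defined genotype (DNA damage repair defect). Inhibition of growth was derived by comparison with vehicle-exposed cultures.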
The mark [7] stands for this setting: at 5.0 µM (retest, dose inferred, filed as 0.5).
[8] abbreviates: at 50.0 µM (retest, dose inferred, filed as 5.0).

For `O=C(OCC1OC(OCC(OC(=O)c2ccccc2)C(OC(=O)c2ccccc2)C(OC(=O)c2ccccc2)c2cnn(-c3ccccc3)n2)C(OC(=O)c2ccccc2)C(OC(=O)c2ccccc2)C1OC(=O)c1ccccc1)c1ccccc1` (stereo unspecified), the growth inhibition in experiment [1] (setting [7]) was -6%; in experiment [1] (setting [8]), -1%; in experiment [1] (at 50.0 µM) it was 97.5% (active); in experiment [2] (setting [7]), -14%; in experiment [2] (setting [8]), -21%; in experiment [2] (at 50.0 µM) it was 94.8% (active). For the same compound, the growth inhibition in experiment [3] (setting [7]) was -1%; in experiment [3] (setting [8]) it was -6%; in experiment [3] (at 50.0 µM) it was 98% (active); in experiment [4] (setting [7]), 6%; in experiment [4] (setting [8]) it was 7%; in experiment [4] (at 50.0 µM), 98.6% (active). Further, the growth inhibition in experiment [5] (setting [7]) is -12%; in experiment [5] (setting [8]), 4%; in experiment [5] (at 50.0 µM) it was 96.8% (active); in experiment [6] (setting [7]), -4%; in experiment [6] (setting [8]) it was -10%; in experiment [6] (at 50.0 µM), 97.7% (active).
`O=C(O)Cc1cccc2c(=O)c3cccc([N+](=O)[O-])c3[nH]c12`: the growth inhibition was 32% in experiment [1] (setting [7]); 87% (active) in experiment [1] (setting [8]); 74.6% (active) in experiment [1] (at 50.0 µM); 24% in experiment [2] (setting [7]); 83% (active) in experiment [2] (setting [8]); 58% in experiment [2] (at 50.0 µM). The growth inhibition in experiment [3] (setting [7]) was 24%; in experiment [3] (setting [8]), 60%; in experiment [3] (at 50.0 µM) it was 53.1%; in experiment [4] (setting [7]), 28%; in experiment [4] (setting [8]) it was 79% (active); in experiment [4] (at 50.0 µM), 65%. Further, the growth inhibition in experiment [5] (setting [7]) is 22%; in experiment [5] (setting [8]), 85% (active); in experiment [5] (at 50.0 µM), 45.5%; in experiment [6] (setting [7]) it was 28%; in experiment [6] (setting [8]), 86% (active); in experiment [6] (at 50.0 µM), 69.8%.
As to `COc1ccc2ccccc2c1Cc1c(OC)ccc2ccccc12`, the growth inhibition in experiment [1] (setting [7]) was -2%; in experiment [1] (setting [8]), 98% (active); in experiment [1] (at 50.0 µM), -11.7%; in experiment [2] (setting [7]) it was -2%; in experiment [2] (setting [8]), 98% (active); in experiment [2] (at 50.0 µM), 8.65%. Besides, the growth inhibition was -2% in experiment [3] (setting [7]); 98% (active) in experiment [3] (setting [8]); -2.7% in experiment [3] (at 50.0 µM); -15% in experiment [4] (setting [7]); 98% (active) in experiment [4] (setting [8]); 7.65% in experiment [4] (at 50.0 µM). Also, the growth inhibition in experiment [5] (setting [7]) was -5%; in experiment [5] (setting [8]) it was 98% (active); in experiment [5] (at 50.0 µM), -6.35%; in experiment [6] (setting [7]) it was 0%; in experiment [6] (setting [8]), 98% (active); in experiment [6] (at 50.0 µM), 9.35%.
With `Cn1c2nc(-[n+]3ccccc3)nc-2c([O-])n(C)c1=O`, the growth inhibition in experiment [1] (setting [7]) is 1%; in experiment [1] (setting [8]) it was 3%; in experiment [1] (at 50.0 µM), -15.8%; in experiment [2] (setting [7]), 3%; in experiment [2] (setting [8]), 7%; in experiment [2] (at 50.0 µM), -2.25%. Besides, the growth inhibition in experiment [3] (setting [7]) was -1%; in experiment [3] (setting [8]) it was 39%; in experiment [3] (at 50.0 µM) it was 2.1%; in experiment [4] (setting [7]) it was -2%; in experiment [4] (setting [8]) it was 7%; in experiment [4] (at 50.0 µM), 70% (active). The growth inhibition in experiment [5] (setting [7]) is -1%; in experiment [5] (setting [8]), 0%; in experiment [5] (at 50.0 µM), -6.95%; in experiment [6] (setting [7]), -1%; in experiment [6] (setting [8]) it was 8%; in experiment [6] (at 50.0 µM) it was -8.75%.
Turning to `CCCc1nc2c(nc1C)C(=O)C=CC2=O`, the growth inhibition in experiment [1] (setting [7]) was -101%; in experiment [1] (setting [8]), 96% (active); in experiment [1] (at 50.0 µM) it was 96.5% (active); in experiment [2] (setting [7]) it was -37%; in experiment [2] (setting [8]), 99% (active); in experiment [2] (at 50.0 µM) it was 97.5% (active). Also, the growth inhibition in experiment [3] (setting [7]) is -46%; in experiment [3] (setting [8]), 95% (active); in experiment [3] (at 50.0 µM), 81.6% (active); in experiment [4] (setting [7]), -44%; in experiment [4] (setting [8]), 97% (active); in experiment [4] (at 50.0 µM), 86.5% (active). For the same compound, the growth inhibition is -53% in experiment [5] (setting [7]); 96% (active) in experiment [5] (setting [8]); 97.1% (active) in experiment [5] (at 50.0 µM); -80% in experiment [6] (setting [7]); 96% (active) in experiment [6] (setting [8]); 98.3% (active) in experiment [6] (at 50.0 µM).
Turning to `COc1cc(C)cc2c(-c3c(O)cc(O)c4c3C[C@H](C)N[C@H]4C)cc(-c3cc(-c4c(O)cc(O)c5c4C[C@H](C)N[C@H]5C)c4cc(C)cc(OC)c4c3O)c(O)c12`, the growth inhibition was -6% in experiment [1] (setting [7]); 27% in experiment [1] (setting [8]); -28.4% in experiment [1] (at 50.0 µM); -10% in experiment [2] (setting [7]); -12% in experiment [2] (setting [8]); -27.8% in experiment [2] (at 50.0 µM). The growth inhibition in experiment [3] (setting [7]) was -14%; in experiment [3] (setting [8]) it was -7%; in experiment [3] (at 50.0 µM), 18.7%; in experiment [4] (setting [7]), 0%; in experiment [4] (setting [8]), 1%; in experiment [4] (at 50.0 µM), 87% (active). Moreover, the growth inhibition in experiment [5] (setting [7]) was 0%; in experiment [5] (setting [8]) it was -23%; in experiment [5] (at 50.0 µM), -48.5%; in experiment [6] (setting [7]) it was -18%; in experiment [6] (setting [8]) it was 27%; in experiment [6] (at 50.0 µM), 2.7%.
For `COc1ccc(OC)c(C[P+](c2ccccc2)(c2ccccc2)c2ccccc2)c1`, the growth inhibition in experiment [1] (setting [7]) is 97% (active); in experiment [1] (setting [8]), 96% (active); in experiment [1] (at 50.0 µM), 98.7% (active); in experiment [2] (setting [7]) it was 97% (active); in experiment [2] (setting [8]) it was 99% (active); in experiment [2] (at 50.0 µM) it was 98.9% (active). Besides, the growth inhibition is 97% (active) in experiment [3] (setting [7]); 99% (active) in experiment [3] (setting [8]); 98.5% (active) in experiment [3] (at 50.0 µM); 92% (active) in experiment [4] (setting [7]); 99% (active) in experiment [4] (setting [8]); 98.8% (active) in experiment [4] (at 50.0 µM). Besides, the growth inhibition in experiment [5] (setting [7]) was 96% (active); in experiment [5] (setting [8]), 99% (active); in experiment [5] (at 50.0 µM), 99% (active); in experiment [6] (setting [7]), 98% (active); in experiment [6] (setting [8]), 99% (active); in experiment [6] (at 50.0 µM), 99% (active).
